Screening data as filed in PubChem.
Most compounds without a hit are left out; they make up all but 3.3% or so of the library.
ERAP1 inh: ERAP1 (human) enzyme inhibition. 340,000 compounds, 0.15% hits. AID 652197. Q9NZ08. inhibition, % at 10.7 µM. recombinant ERAP1, Leu-AMC fluorescence, 60 min;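 active = mean replicate inhibition of at least 30%, or all replicates individually reaching that 30% level; inactive = mean below 30% and not every replicate reaching it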;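 also: 0% = neutral control wells and 100% = L-leucinethiol positive control wells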
Target sequence (Q9NZ08 whole entry, looked up): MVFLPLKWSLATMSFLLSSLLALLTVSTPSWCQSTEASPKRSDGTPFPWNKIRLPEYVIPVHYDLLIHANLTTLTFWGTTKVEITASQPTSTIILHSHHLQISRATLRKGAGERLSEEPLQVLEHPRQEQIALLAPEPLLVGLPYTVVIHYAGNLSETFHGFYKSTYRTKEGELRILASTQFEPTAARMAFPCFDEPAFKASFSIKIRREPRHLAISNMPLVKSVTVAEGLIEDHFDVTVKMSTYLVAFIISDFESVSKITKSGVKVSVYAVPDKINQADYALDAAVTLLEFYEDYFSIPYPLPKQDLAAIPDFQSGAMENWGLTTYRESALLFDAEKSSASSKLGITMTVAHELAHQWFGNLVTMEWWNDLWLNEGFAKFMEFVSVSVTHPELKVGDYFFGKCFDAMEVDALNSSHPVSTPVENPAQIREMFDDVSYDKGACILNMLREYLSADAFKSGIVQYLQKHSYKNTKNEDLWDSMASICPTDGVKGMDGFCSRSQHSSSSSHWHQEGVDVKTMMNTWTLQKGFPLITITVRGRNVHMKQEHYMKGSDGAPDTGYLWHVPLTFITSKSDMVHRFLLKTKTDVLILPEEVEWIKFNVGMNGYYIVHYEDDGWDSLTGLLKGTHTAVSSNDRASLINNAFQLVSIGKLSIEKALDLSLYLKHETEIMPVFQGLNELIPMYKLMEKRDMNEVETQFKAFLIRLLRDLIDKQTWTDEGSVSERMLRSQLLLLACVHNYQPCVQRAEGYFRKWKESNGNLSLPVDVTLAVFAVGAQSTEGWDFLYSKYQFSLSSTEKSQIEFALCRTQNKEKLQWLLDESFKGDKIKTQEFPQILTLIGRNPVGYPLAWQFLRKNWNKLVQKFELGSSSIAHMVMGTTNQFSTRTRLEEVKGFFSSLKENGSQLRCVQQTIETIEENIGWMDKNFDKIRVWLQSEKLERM
SIRT5 inh: sirtuin-5 (human) deacylase inhibition | Q9NXA8 | Purified SirT5, succinyl-peptide AMC, trypsin-coupled fluorescence | inhibition, % at 15 µM | 330,000 compounds, 1.1% hits | AID 652115; in the data active = inhibition above about 15%
FGF22 binding: shifts melting point of recombinant human FGF22; activity (Tm shift, normalised), % at 9.99 µM; AID 651658; 340,000 compounds, 1.5% hits; Q9HCT0; recombinant FGF22 thermal shift, SYPRO orange fluorescence; percent of sucrose octasulfate shift, DMSO zero;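 active = mean Tm shift, scaled 0 neutral to 100 positive control, at about 1.3% or above, every replicate too, limit read from the data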
CASP6 VEID inh: caspase-6 (human) enzyme inhibition; P55212; purified caspase-6, Z-VEID-R110 cleavage fluorescence; inhibition, % at 12.5 µM; 350,000 compounds, 0.53% hits;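 active = mean inhibition across replicates at least about 35%, with every replicate also reaching that limit, limit read from the data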;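 also: 0% = median of neutral control wells and 100% = no fluorescence left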
GSIS activator: primary screen for activators of insulin secretion dependent on glucose, INS-1E cells, GLuc reporter luminescence. INS-1E GLuc reporter insulin secretion, 2-3 h. activation, % at 16.6 µM. 370,000 compounds, 0.61% hits. AID 743287;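 active = lowest replicate activation of at least 40%, so every replicate reaches that level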;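 also: 0% = median of neutral control wells and 100% = median of IBMX positive control wells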
The depositor's hits bear a star; nt = not tested or not shown; ! = repeats disagree.

SMILES	ERAP1 inh	SIRT5 inh	FGF22 binding	CASP6 VEID inh	GSIS activator
CCC(=O)N1[C@H](CO)[C@@H](c2ccccc2)C12CN(Cc1ccccc1F)C2	-3	2	0	-1	-7
CC1CCC(NCCNC(=O)c2ccco2)CC1 (configuration not stated)	-3	-3	0	-3	44*
Cc1ccc(NC(=O)c2ocnc2C)cc1Cl	2	-2	0	59*	-2
COC(=O)[C@@H](NC(=O)/C=C/c1ccc(OC)cc1)C(C)C	1	-2	43*	-2	-2
CCCCC[C@H](C)N1C[C@@H](COCc2ccccc2)Oc2cc(N3CCC[C@H]3CO)ccc2S1(=O)=O	3	21*	0	1	-12
Cc1cccc(NC(=O)C2CC(=O)n3ncnc3N2)c1 (configuration not stated)	nt	79*	0	-2	4
O=C(NCCC1=CCCCC1)C(=O)NCC1OCCCN1S(=O)(=O)c1cc(F)ccc1F (configuration not stated)	12	-2	0	1	-8
C[C@@H]1CN([C@@H](C)CO)C(=O)c2cc(NC(=O)Nc3ccc(F)cc3)ccc2O[C@H]1CN(C)S(=O)(=O)c1ccc(Cl)cc1	0	8	0	-1	-6
COc1cc(/C=C2\CCCc3c2nc2ccccc2c3C(=O)O)cc(Br)c1O	5	2	21*	2	33
Cc1noc(NS(=O)(=O)c2ccc(NC(=O)/C=C/c3ccc(C(C)C)cc3)cc2)c1C	3	10	1.4*	13	-3
C[C@H](CO)N1C[C@H](C)[C@@H](CN(C)Cc2cccnc2)OCc2ccccc2-c2c(n(C)c3ccccc23)C1=O	0	2	0	2	-2
O=C1O[C@@H](c2ccccc2)[C@@H](c2ccccc2)N2[C@@H](c3ccccc3OCCO)[C@]3(C(=O)Nc4ccc(C#CCCO)cc43)[C@@H](C(=O)O)[C@H]12	3	2	16*	10	nt
C[C@H]1CN([C@@H](C)CO)S(=O)(=O)c2ccc(-c3ccncc3)cc2O[C@@H]1CN(C)C(=O)CN(C)C	4	-2	0	1	16
COCCn1c(SCCN2CCOCC2)nc2c1c(=O)[nH]c(=O)n2C	13	-4	0	36*	nt
Cc1ccc(Cl)cc1NC(=O)CCC(=O)O	45*	-7	0	-2	8
Cc1ccsc1/C=N/NC(=O)c1ccncc1	5	4	43*	-3	27
CC(C)CC#Cc1ccc2c(c1)O[C@@H](CN(C)Cc1ccccc1)[C@H](C)CN([C@H](C)CO)S2(=O)=O	nt	nt	nt	nt	346*
O=C(N[C@H]1CC[C@H](CC(=O)N2CCN(c3ccccc3)CC2)O[C@@H]1CO)c1ccncc1	-3	0	0	0	17
C[C@@H]1C=CCCO[C@]12C(=O)N(Cc1ccccc1C(F)(F)F)c1ccccc12	0	18*	0	-3	-16
Cc1ccc(S(=O)(=O)N(C)C[C@@H]2OCCCC[C@H](C)Oc3ccc(NS(=O)(=O)c4ccc(Cl)cc4)cc3C(=O)N([C@@H](C)CO)C[C@@H]2C)cc1	0	22*	0	2	14
CCOc1cc(N2CCOCC2)c(OCC)cc1NC(C)C(=O)N1CCN(CC)CC1 (configuration not stated)	6	15*	0	70*	-9
OC[C@H]1[C@H](c2ccc(C#CC3CCCC3)cc2)[C@@H]2CN(CCC(F)(F)F)CCCCN12	12	0	0	-4	24
CCOC(=O)NC(=O)CSc1nnc(C2CC2)n1Cc1ccco1	-4	-2	43*	nt	-3
O=[N+]([O-])c1ccccc1NC(=S)N/N=C/c1ccc(O)c(O)c1	1	4	-1	53*	13
O=C(CCN1CCCCC1)NCC[C@@H]1CC[C@@H](NC(=O)C2CCC2)[C@@H](CO)O1	-2	0	0	-7	9
SMILES	ERAP1 inh	SIRT5 inh	FGF22 binding	CASP6 VEID inh	GSIS activator
C[C@H]1COC[C@@H](C/C=C/c2ccccc2)N1c1ccccc1	1	nt	43*	-2	-40
CN=C1c2ccccc2CN1c1cccc(C(=O)OC)c1	nt	nt	nt	nt	89*
CCCCN1CC(COCc2ccccc2)Oc2cccc(N3CCCC3)c2S1(=O)=O (configuration not stated)	3	nt	43*	-3	-4
COCC#Cc1ccc([C@@H]2[C@@H](C#N)N(C(=O)NC3CCCCC3)[C@@H]2CO)cc1	0	3	nt	11	-7
CCC(C)NC(=O)c1nc2c(nnn2Cc2ccccc2Cl)c(=O)[nH]1 (configuration not stated)	2	1	43*	-3	-14
CCCNC(=O)N1C[C@H](O)COC[C@H]2O[C@H](CC(=O)N3CCOCC3)CC[C@@H]21	2	0	0	-1	1
Cc1noc(C)c1S(=O)(=O)Nc1ccc2c(c1)C(=O)N([C@@H](C)CO)C[C@@H](C)[C@@H](CN(C)S(=O)(=O)c1c(C)noc1C)O2	nt	nt	nt	nt	8
O=C(Nc1cc(F)ccc1F)N1CC(=O)N2[C@@H](CO)[C@@H](c3ccc(C#CC4CCCCC4)cc3)[C@@H]2C1	0	21*	nt	2	-18
CCc1ccc([C@@H]2CC=C(C(=O)O)[C@H](c3ccccc3)N2S(=O)(=O)c2ccc(C)cc2)cc1	3	1	0	6	-2
O=C(/C=C/c1ccco1)NC(=S)Nc1ccccc1O	0	4	0	51*	-4
CC(=O)N(C)C[C@@H]1Oc2ccccc2C(=O)N(C)C[C@H]1C	nt	nt	nt	nt	4
Nc1nc2c(s1)COc1ccccc1-2	2	-4	43*	6	-8
C[C@@H]1CN(C)C(=O)c2cccnc2O[C@H]1CN(C)S(C)(=O)=O	nt	nt	nt	nt	1
C[C@@H]1CN([C@@H](C)CO)C(=O)c2cccc(NS(=O)(=O)c3ccc(Cl)cc3)c2O[C@H]1CN(C)C(=O)Nc1ccc(C(F)(F)F)cc1	1	9	0	-1	6
CCCCC(=O)N(Cc1ccc2c(c1)OCO2)Cc1nc2ccccc2c(=O)[nH]1	-1	-1	0	1	-1
CC(C)NC(=O)N[C@H]1CC[C@@H](CC(=O)N2CCCCC2)O[C@@H]1CO	1	-4	0	2	-10
COc1nc(N2CCOCC2)nc(-n2cccc2)n1	-1	23*	nt	-4	57*
CCOC(=O)N1CCN(Cc2nc(-c3cccc(C)c3)no2)CC1	2	-1	0	0	-11
CO[C@H]1CN(C)C(=O)c2cccc(C#N)c2OC[C@H]2O[C@H](CC[C@H]2OC)CCN(C)C(=O)[C@@H]1C	4	1	0	0	11
COC(=O)[C@H](C)NC(=O)/C=C/c1ccc(OC)cc1	nt	nt	nt	nt	8
O=C1NC(Cc2ccc(O)cc2)c2nc3ccc(F)cc3c(=O)n2-c2ncccc21 (configuration not stated)	8	22*	0	7	-1
